Measured values: the supplement of paper PMC10849652
Of roughly 7,900 targets only a part is listed; those with a hit were picked by preference. About 0.6% of all pairs of compound and target were hits. A number with no mark means an inactive call.

compound: NC(=O)Nc1cc(-c2cccc(F)c2)sc1C(=O)N[C@H]1CCCNC1; assay: log2 fold change, soluble protein after heating vs DMSO (PISA); higher = thermal stabilisation; K562 cells, 10 uM, 30 min; active = over 0.2 and 3.5 SD of the protein, either way, in both replicates (recomputed)
In short: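 Values are thermal stability changes relative to control samples and are taken from duplicates. They are stated as log2 fold changes. Before quantification by TMTpro 16plex LC-MS/MS with equalised channel sums, K562 cells at 2×10^6 cells/mL were treated with 10 μM compound for 30 min, heated in aliquots for 3 min across 48°C-58°C, pooled, extracted in PBS with 0.5% NP-40 at 4°C, and centrifuged at 21,000xg for 90 min to give the soluble supernatant.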

UniProt Q9NZ01, sequence (Q9NZ01 whole entry, looked up): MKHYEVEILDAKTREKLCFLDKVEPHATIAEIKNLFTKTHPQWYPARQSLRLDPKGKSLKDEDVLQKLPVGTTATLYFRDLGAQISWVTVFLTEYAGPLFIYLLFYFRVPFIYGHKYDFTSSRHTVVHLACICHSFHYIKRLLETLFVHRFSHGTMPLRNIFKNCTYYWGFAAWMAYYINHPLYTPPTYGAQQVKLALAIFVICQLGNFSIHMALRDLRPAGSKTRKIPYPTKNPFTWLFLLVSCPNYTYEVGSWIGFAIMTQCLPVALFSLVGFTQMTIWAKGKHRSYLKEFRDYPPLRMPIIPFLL
UniProt P51532, sequence (P51532 whole entry, looked up): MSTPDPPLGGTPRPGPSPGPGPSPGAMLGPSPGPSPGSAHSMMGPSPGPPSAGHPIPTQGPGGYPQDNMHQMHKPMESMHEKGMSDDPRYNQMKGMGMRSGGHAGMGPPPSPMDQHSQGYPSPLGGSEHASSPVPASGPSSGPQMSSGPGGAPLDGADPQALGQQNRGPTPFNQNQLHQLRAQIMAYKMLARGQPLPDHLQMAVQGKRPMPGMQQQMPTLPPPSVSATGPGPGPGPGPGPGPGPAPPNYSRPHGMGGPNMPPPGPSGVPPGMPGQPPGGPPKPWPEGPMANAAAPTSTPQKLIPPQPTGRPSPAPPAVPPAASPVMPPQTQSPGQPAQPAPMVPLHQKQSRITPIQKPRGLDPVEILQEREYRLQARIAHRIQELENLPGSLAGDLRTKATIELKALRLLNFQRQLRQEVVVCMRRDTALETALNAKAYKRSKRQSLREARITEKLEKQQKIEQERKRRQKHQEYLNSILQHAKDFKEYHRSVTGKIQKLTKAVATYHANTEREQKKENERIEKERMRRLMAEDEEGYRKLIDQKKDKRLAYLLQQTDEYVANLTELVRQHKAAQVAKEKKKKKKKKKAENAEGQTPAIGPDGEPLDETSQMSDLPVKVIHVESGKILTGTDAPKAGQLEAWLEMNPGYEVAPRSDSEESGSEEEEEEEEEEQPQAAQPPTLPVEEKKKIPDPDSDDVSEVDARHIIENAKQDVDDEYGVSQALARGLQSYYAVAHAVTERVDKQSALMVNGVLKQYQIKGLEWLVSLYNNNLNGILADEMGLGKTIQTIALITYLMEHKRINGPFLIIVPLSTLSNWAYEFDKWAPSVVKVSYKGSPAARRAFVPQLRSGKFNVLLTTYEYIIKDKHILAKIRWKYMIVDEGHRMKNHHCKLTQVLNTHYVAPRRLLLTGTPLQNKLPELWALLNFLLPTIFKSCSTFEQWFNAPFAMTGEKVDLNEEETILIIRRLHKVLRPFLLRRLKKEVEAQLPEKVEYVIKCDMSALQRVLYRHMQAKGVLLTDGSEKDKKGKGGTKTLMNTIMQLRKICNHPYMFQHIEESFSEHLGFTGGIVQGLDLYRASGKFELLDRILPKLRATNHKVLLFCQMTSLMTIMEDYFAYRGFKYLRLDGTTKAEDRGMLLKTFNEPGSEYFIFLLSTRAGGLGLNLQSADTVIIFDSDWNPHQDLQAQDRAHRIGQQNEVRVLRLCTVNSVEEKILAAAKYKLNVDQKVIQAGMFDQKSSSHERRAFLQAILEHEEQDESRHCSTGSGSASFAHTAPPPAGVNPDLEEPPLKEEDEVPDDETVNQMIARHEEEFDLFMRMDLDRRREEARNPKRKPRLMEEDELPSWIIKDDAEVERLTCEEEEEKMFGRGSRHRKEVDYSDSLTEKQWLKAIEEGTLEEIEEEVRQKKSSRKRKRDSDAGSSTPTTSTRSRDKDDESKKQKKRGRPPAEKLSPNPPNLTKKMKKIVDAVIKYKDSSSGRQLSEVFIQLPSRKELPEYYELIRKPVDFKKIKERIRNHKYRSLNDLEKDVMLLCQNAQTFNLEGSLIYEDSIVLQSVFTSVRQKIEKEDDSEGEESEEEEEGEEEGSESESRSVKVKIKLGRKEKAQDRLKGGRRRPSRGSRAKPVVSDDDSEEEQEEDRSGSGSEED
UniProt P78382, sequence (P78382 whole entry, looked up): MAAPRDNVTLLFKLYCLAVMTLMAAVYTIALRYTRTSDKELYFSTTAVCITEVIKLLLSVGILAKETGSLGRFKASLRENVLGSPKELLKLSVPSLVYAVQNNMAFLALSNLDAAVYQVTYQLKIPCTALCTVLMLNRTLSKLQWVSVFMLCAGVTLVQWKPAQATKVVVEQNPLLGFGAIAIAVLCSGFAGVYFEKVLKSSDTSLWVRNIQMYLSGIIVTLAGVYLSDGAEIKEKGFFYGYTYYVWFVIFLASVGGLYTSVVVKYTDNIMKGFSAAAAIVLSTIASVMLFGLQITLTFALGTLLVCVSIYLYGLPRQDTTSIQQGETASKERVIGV
UniProt Q92609, sequence (Q92609 whole entry, looked up): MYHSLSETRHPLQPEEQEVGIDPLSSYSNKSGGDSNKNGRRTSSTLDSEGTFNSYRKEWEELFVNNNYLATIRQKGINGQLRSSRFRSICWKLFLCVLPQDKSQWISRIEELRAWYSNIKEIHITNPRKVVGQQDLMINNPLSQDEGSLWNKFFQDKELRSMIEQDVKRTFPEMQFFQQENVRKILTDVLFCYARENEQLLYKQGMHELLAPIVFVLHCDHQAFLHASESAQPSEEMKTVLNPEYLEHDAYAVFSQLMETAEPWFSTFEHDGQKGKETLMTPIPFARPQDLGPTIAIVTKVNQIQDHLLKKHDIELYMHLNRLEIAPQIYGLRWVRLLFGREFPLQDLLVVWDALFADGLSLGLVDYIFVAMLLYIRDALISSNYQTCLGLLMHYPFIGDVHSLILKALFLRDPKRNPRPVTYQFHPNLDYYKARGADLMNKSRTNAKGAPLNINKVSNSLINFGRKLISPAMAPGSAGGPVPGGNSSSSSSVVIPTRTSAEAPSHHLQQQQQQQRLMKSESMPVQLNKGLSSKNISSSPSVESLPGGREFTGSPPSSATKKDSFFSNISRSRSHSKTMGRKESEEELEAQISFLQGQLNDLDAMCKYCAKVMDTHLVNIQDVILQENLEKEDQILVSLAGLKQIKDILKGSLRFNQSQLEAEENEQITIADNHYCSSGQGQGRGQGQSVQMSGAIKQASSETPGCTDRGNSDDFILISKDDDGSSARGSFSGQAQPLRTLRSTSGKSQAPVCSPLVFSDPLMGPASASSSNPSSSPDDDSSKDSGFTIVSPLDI
UniProt P55061, sequence (P55061 whole entry, looked up): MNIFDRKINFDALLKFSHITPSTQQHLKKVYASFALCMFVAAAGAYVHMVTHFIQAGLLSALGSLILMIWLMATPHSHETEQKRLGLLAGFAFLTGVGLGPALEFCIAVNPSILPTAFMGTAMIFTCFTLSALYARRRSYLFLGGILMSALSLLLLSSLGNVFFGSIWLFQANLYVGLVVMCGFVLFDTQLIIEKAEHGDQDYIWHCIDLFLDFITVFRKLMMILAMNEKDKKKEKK
UniProt Q9H4I9, sequence (Q9H4I9 whole entry, looked up): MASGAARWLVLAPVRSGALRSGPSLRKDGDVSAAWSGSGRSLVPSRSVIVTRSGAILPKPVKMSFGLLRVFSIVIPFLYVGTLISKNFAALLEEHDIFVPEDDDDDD
UniProt O75663, sequence (O75663 whole entry, looked up): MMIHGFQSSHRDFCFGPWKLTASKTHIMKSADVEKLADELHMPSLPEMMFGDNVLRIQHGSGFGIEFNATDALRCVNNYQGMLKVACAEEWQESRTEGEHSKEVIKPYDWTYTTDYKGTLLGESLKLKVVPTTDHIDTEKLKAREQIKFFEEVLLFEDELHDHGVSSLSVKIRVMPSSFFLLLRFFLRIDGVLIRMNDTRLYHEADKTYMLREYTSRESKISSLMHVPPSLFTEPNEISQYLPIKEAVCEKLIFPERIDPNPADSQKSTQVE
UniProt O75494, sequence (O75494 whole entry, looked up): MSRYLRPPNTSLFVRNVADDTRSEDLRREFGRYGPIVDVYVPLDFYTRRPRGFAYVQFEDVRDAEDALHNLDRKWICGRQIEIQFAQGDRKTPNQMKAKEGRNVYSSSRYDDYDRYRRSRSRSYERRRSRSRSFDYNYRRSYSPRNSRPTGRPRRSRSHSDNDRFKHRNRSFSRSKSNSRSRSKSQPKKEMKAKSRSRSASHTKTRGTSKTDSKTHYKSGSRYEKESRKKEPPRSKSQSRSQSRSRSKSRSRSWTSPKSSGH
UniProt P12235, sequence (P12235 whole entry, looked up): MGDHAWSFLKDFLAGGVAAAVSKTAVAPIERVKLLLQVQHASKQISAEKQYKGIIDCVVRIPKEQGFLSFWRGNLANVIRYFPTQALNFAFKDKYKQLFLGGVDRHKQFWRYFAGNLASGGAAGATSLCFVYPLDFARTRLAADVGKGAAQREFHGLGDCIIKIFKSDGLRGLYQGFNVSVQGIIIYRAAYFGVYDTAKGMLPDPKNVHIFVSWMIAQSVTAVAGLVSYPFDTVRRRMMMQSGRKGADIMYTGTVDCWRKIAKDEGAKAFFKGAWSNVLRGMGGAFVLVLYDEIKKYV
UniProt Q658P3, sequence (Q658P3 whole entry, looked up): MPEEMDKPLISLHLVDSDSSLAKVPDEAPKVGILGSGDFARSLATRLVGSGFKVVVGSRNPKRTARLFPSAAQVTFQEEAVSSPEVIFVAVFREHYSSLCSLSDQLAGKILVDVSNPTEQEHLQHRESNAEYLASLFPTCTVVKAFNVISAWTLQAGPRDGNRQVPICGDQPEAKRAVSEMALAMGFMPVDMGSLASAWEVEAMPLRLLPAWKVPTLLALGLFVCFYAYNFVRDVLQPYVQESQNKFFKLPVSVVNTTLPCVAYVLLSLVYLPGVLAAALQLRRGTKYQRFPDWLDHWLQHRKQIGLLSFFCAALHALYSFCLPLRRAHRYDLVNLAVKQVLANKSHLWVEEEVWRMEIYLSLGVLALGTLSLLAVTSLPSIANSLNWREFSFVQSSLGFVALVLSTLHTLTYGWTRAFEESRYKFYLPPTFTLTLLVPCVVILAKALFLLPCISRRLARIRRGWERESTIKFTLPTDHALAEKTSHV

Target | log2 fold change
SMARCA4 (UniProt P51532) | -0.144
TFR2 (UniProt Q9UP52) | -0.039
TECR (UniProt Q9NZ01) | 0
SRSF10 (UniProt O75494) | 0.059
TBC1D5 isoform 2 (UniProt Q92609) | -0.006
SRP68 (UniProt Q9UHB9) | -0.068
SYMPK (UniProt Q92797) | -0.018
STEAP3 isoform 2 (UniProt Q658P3) | -0.13
SLC25A4 (UniProt P12235) | -0.012
SLC39A11 (UniProt Q8N1S5) | 0
TMBIM6 isoform 2 (UniProt P55061) | 0.027
SMDT1 (UniProt Q9H4I9) | -0.062
SLC35A1 (UniProt P78382) | -0.05
TIPRL (UniProt O75663) | -0.057
